What was measured:
Test in all cases: PBM binding z-score (relative to random genomic background probes); higher = stronger binding; sequences stand for … in GC…GCGATTGACAGCGTAGAATGAAGG
[1] = test system: RARb homodimer (NR concentration 270 nM)
Method in brief: (§1)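 For binding z-scores, the reference was random background probes on custom Agilent 4×180K protein-binding microarrays. These arrays were incubated 1 h with ligand-free nuclear receptor dimers in PBS pH 7.4, 2% milk, 0.02% Triton X-100, 1 mM DTT, 0.2 mg/mL BSA and 0.4 mg/ml salmon testes DNA. Fluorescence was scanned after antibody detection of each partner (one per run) and regression-normalized.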

[2] = test system: RARg:RXRa (NR concentration 270 nM, RXRa partner concentration 90 nM)
Method in brief: as §1

[3] = test system: RARg homodimer (NR concentration 270 nM)
Method in brief: as §1

[4] = test system: RXRa DBDmut IVT, anti-RXR (DBD mutation: RXRa K156A/R161A, NR concentration 90 nM)
Method in brief: as §1

[5] = test system: RXRa homodimer (NR concentration 180 nM)
Method in brief: as §1

[6] = test system: THRa:RXRa (NR concentration 90 nM, RXRa partner concentration 90 nM)
Method in brief: as §1

[7] = test system: THRa homodimer (NR concentration 90 nM)
Method in brief: as §1

[8] = test system: VDR homodimer (NR concentration 270 nM)
Method in brief: as §1

Sequence	PBM binding z-score [1]	PBM binding z-score [2]	PBM binding z-score [3]	PBM binding z-score [4]	PBM binding z-score [5]	PBM binding z-score [6]	PBM binding z-score [7]	PBM binding z-score [8]
TCATGTAGGTAATACAGGTGAAAGTCGGCATCTA	0.12	0.0242	-0.0708	0.736	0.579	0.531	-0.119	-0.0287
CCTCGGTGGACAGAAGGTCAGAGCTGTCCGCTTT	2.87	2.3	1.99	-0.526	1.84	1.89	-0.379	-0.538
CAAACTAGGTCACAGAAGTCAAAGTCCGTGCGTA	3.41	4.45	5.16	2.03	3.63	3.3	1.26	1.16
ATATGTAGGTTATGGGGTCATTCAGTTTGCGCAT	4.16	5.29	3.67	2.9	6.67	4.35	4.19	7.28
ATATGTAGGATAAGGGTCATTCAGGTTGGTTCGC	3.69	3.9	3.42	2.09	4.8	3.25	1.38	4.54
CCTACTGGGCCACGAAAGGTTATTGATTCAGTGA	1.98	1.1	1.08	-0.0139	1.2	1.66	0.302	0.238
CCTCGCAGGACAACAGGAGGTCAGAGCTGCCAGA	3.19	2.79	2.57	0.186	1.86	2.51	0.912	1.05
TTAACAAGGTGAGCTGAGGTCGTTGATCCAACTC	1.42	1.03	1.09	0.404	1.42	4.55	2.04	1.8
AGGACGAGGGCACGCTGAGTTGATAGCAGAGTAG	1.36	1.76	2.67	2.23	1.51	1.88	0.162	1.51
AATACAGGGTCACTAGGCCAGTGTAGGTACGAAT	3.48	5.29	5.09	2.82	6.04	3.4	1.26	2.89
TCTATTAGTTGAGGGGCAACCGACGAGTCCGTTT	0.835	0.29	0.252	1.83	0.746	0.432	0.237	1.19
AGTATGAGGTTATACGTAGATCAGGGAAGAAAGT	0.828	1.81	1.26	1.67	2.18	2.4	0.869	0.823
GCGCGGAGGACAAGGTCAGAGCTTTGTCCGTAGA	2.99	3.09	3.32	0.639	2.43	2.89	1.33	0.885
GTTAGCAGGCCATTTGGGTCACTCAATGACGGGC	1.8	1.15	1.5	0.133	0.847	1.79	0.575	0.779
CATGCTAGGTCAATGGTCAGCTAAAGCAGCTCGC	3.11	3.81	4.43	1.63	2.29	2.38	0.438	0.0964
ATCTCTCGGTAAAAGTTCAGTGAATCCCGAGGAT	2.43	1.76	2.03	0.823	0.954	0.761	0.0329	1.74
TCTCGGAGGACACGAAGGTTAGAGCTTTCCAGAG	1.26	0.969	1.89	0.169	0.126	1.59	0.277	-0.226
TCATGTAGATCAGCAGGTTAAGAAAGCTGGCCAA	-0.0199	-0.0908	-0.0942	0.626	0.381	0.195	-0.553	-0.749
TATACAGGTTCAAAGGCCAGAGTACGAATGTCGA	1.82	2.45	1.79	4.01	3.63	1.25	-0.0522	4.75

Sequence	PBM binding z-score [1]	PBM binding z-score [2]	PBM binding z-score [3]	PBM binding z-score [4]	PBM binding z-score [5]	PBM binding z-score [6]	PBM binding z-score [7]	PBM binding z-score [8]
GCTATTGGTTGAAAGGGCAACCGAATGATTCTCG	1.94	1.33	1.27	0.0979	1.32	0.466	-0.293	0.0908
CCTACTGGGCCATCAGGTAATTGATATCAACGTT	0.184	-0.0181	0.255	-0.203	-0.166	0.522	0.334	-0.212
CCTCACGGGTCACTGACAGGTTATAGCATTTGGA	3.33	5.64	4.5	1.81	4.65	2.77	0.669	1.02
CCAGACAGGTGAGATGGTAACTCAGCCTCGATTA	0.103	0.164	0.225	-0.124	-0.0452	-0.143	0.146	0.202
ACTATTAGTTGAGACGAGGGAAACCGATAGGTTG	-0.559	0.157	0.307	0.505	0.0988	0.35	-0.716	0.415
AGTCAAAGTTCACAAGGTAACGTAAGATTCAGCT	3.97	5.73	6.02	4.32	4.74	3.06	0.961	3.66
TCTATTAGTTGAAGCGCAACCGACGAGTCCGTTT	-0.298	-0.0942	-0.507	1.16	0.302	-0.201	-0.12	0.818
GCGACTAGGGCATCAGCAGGTTACCATAACTTAA	0.836	1.12	0.817	0.0692	0.47	0.885	0.0227	-0.299
TCTGCTAGTTCAGTTGGTCAGCTAACGAGCTGCC	0.296	-0.136	0.0684	0.659	-0.391	-0.312	-0.718	-0.523
CGTCAAAGTTCAACTAAGGTAACGTCAAGCACGC	4.4	5.96	6.81	4.8	4.81	5.05	1.86	3.9
GCTTGTAGATCAAGGTTAGGAAAGACTAAGCTAA	-0.185	-0.139	-0.0948	-0.199	0.0572	0.576	-0.327	-0.0771
CCTACTTGGCCATCAGGTCATTGATATCAACGTT	2.89	2.15	2.12	1.5	1.43	3.39	3.64	2.19
GCATATAGGTAATACAATGTGAAAGTCCGATTGT	-0.3	0.415	0.478	0.58	0.305	0.425	-0.105	0.523
GCAGTCAGGTGAAACGCAGGTAACTCAGGGTGGC	0.205	0.634	0.376	-0.235	0.237	1.8	0.308	-0.682
TCTTGTAGATCAAAGGTTAACAAAGCCGAAGCCT	1.66	1.93	1.09	0.706	3.2	1.32	-0.41	-0.185
ACTAGCAGGCCAAGTTTGGGTCACACAAACAAAG	2.17	2.66	1.73	-0.304	1.44	2.67	1.04	0.103
ACTATTAGTTGACATAGGGCAACCGATACGACGC	1.24	0.928	1.29	0.826	0.903	1.25	0.125	0.399
CGAACTAGGTCAGAAGAGGACAGTGAAGGATGAT	2.53	2.68	3.66	0.392	1.03	4.34	0.406	0.275
CTCGAAAGCTCGGTTGAGGTGAGTATACGGATAA	-0.282	-0.264	-0.254	-0.28	-0.256	1.85	1.03	-0.293

Sequence	PBM binding z-score [1]	PBM binding z-score [2]	PBM binding z-score [3]	PBM binding z-score [4]	PBM binding z-score [5]	PBM binding z-score [6]	PBM binding z-score [7]	PBM binding z-score [8]
CCGACTGCGGCAGAAAGGTTACCATACCATCCGG	1.92	0.857	0.647	-0.0879	1.57	1.02	0.00107	-0.0446
AGACTGAGGTTACCAAAGATCAGGGAAACGCTTG	0.774	2	1.59	0.709	2.5	2.7	0.552	0.497
CCTTACGGGTCACTGATAGGTTATAGCATTTGGA	3.34	5.65	4.89	1.85	5.48	2.74	0.24	1.17
TCTAGCTGGCCAGAGGGTCACTCAAGAGGTACGG	2.27	2.07	1.43	-0.123	2.18	1.48	-0.56	0.32
CCTTACTGGTCACTCCAGGTTATAGCATCGGAGT	1.42	0.885	1.32	0.271	0.519	3.26	1.03	0.805
TAGCCTAGGTCAGACCGGGCCAGTATACGCTATA	2.24	2.62	3.34	-0.68	1.38	3.99	-0.0936	-0.324
TCTCGTAGATCAACAGGAGGTTAAGAAAGATCGA	0.63	0.917	0.145	0.538	1.01	0.902	-0.325	-0.382
CAAACTACGTCACGAAAGGTCAAAGTCGAATGAC	4.48	5.61	5.12	1.05	6.68	3.93	1.11	2.66
ATCTCCAGGTAACCAAGTTCAGTGAATGCCGAAC	1.58	0.664	0.86	1.06	0.486	1.96	1.31	3.04
AGAATGAGGGTAAGATCAGGGAAACAGAATACAT	0.584	0.474	0.611	0.212	0.321	1.54	0.43	0.304
TCGGGTAGGTTAGGGGCATTCAGAATGGCGTCGA	1.88	1.07	1	0.943	1.02	2.44	1.61	1.79
CCTTACGGGTCAAGATTATAGCACGGGTGGTACG	2.79	4.4	4.24	0.558	5.02	2.02	0.000143	0.658
TCATATAGGTAATACAGGTGAAAGACGGCATCTA	0.66	0.945	0.86	1.52	1.38	0.85	0.434	0.471
CCCAGCAGGCCAATCTGGGTCACTCAAGGCTTGA	2.53	1.29	1.5	-0.496	0.923	3.73	0.49	-0.172
TTACCAAGGTGAGCTGAGGTCGTTTATCCAACTC	1.47	1.08	0.862	0.292	1.27	4.58	2.09	2.23
CAAACTAGGTCACAGAGGTCAAGGTCCGTGCGTA	5.39	7.22	7.73	2.61	7.09	5.05	3.46	4.66
TTACTAAGGTGAAAGGTCGTTGATGCACGCCTTG	3.02	4.74	2.37	1.45	6.58	4	2.17	1.78
ATATGTAGGTTAGCTGGGGTCATTCAAACTAGGC	4.02	4.22	3.15	2.15	5.57	5.16	3.52	5.71
TCTTGTAGATCAACAAGAGGTTAAGAAAGATCGA	0.756	1.56	0.53	-0.00375	1.4	1.22	-0.94	-0.26

— the supplement of paper PMC6555819
